This note sets out measurements from PubChem BioAssay.

A short description of assay [1]: compounds binding Alexa647 anti-His antibody – biochemical, small-molecule microarray, 635 nm fluorescence, artefact control for SMM control protein annotation, primary screen (AID 1128).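 Note: score merges feature fluorescence with signal-to-noise for each printed compound spot.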 The conditions noted are these: higher = more signal.
For assay [2], the system named is Human papillomavirus type 1a E7 protein (residues 1-88). In words: HPV1a E7 small-molecule binders, primary screen, biochemical, small-molecule microarray, residues 1-88, 635 nm (AID 1129). The conditions noted are these: small-molecule microarray binding, fluorescence 635 nm; higher = more signal.
In assay [3] the target is Focal adhesion kinase 1 (Homo sapiens) (UniProt Q05397). In words: PTK2 protein binding on printed compound slides – biochemical, small-molecule microarray, 635/667 nm fluorescence, BSA, DTT, primary screen (AID 1130).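 Note: composite of spot emission at 667 nm and signal to noise over triplicate slides.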 The conditions noted are these: 635 nm fluorescence, higher = more signal.
Sequence of Focal adhesion kinase 1 (Homo sapiens) (Q05397 whole entry, looked up): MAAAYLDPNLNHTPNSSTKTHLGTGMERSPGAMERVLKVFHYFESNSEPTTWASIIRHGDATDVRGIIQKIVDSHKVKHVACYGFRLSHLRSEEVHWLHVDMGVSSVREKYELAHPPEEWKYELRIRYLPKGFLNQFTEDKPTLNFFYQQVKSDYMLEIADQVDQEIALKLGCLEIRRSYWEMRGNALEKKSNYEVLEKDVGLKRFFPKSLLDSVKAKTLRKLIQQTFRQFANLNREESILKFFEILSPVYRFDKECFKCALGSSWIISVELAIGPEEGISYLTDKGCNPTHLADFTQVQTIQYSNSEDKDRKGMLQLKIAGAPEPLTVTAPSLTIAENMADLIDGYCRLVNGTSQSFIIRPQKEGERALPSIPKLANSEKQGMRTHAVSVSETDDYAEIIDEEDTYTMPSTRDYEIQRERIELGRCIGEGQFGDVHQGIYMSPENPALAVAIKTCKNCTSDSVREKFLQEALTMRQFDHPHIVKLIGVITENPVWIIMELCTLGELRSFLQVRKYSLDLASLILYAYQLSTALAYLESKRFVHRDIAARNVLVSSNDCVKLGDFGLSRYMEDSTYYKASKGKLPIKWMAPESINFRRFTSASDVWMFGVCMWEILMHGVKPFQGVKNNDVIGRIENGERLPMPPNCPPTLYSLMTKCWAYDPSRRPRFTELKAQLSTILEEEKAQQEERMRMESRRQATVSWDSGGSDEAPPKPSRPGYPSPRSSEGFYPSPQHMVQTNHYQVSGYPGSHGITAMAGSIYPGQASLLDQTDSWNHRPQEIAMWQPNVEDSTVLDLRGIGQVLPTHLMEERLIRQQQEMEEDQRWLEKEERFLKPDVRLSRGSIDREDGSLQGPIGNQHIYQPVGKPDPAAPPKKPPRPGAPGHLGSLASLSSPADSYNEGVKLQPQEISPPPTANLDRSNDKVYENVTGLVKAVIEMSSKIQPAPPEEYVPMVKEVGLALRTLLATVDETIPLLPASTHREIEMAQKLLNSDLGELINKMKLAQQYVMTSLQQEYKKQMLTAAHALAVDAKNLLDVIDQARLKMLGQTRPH
The test system of assay [4] is Fibrinogen (Alexa647-labelled). In words: Alexa647-fibrinogen binding to printed small molecules – biochemical, small-molecule microarray, 635/667 nm fluorescence, artefact control for SMM control-protein annotation, profiling panel (AID 1131).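 Note: z-score merges 667 nm fluorescence with per-spot signal-to-noise over triplicate slides.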 The conditions noted are these: fibrinogen-A647 binding fluorescence, higher = more signal.
Assay [5] concerns the target Follistatin (Homo sapiens) (UniProt P19883). In words: FST protein binding to printed compounds – biochemical, small-molecule microarray, 635/667 nm fluorescence, primary screen (AID 1132). The conditions noted are these: 635 nm fluorescence, higher = more signal.
Assay [6] addresses Fibroblast growth factor 2 (Homo sapiens) (UniProt P09038). The assay can be described thus: basic fibroblast growth factor binding to printed compounds – biochemical, small-molecule microarray, 635/667 nm fluorescence, primary screen (AID 1133). The conditions noted are these: FGF2, fluorescence 635/667, higher = more signal.
Assay [7] is described as follows: JC-1 mitochondrial potential readout, lung cancer cells – cell-based, A549, JC-1 fluorescence, basal, 24 h, 100 nL, profiling panel (AID 1138).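 Note: A549 lung adenocarcinoma cells under basal conditions with no added stimulus; test concentration not given here.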 The conditions noted are these: higher = more signal.
In a further assay the test system is Lefty1. In words: Lefty1 protein binding to printed compounds – biochemical, small-molecule microarray, 635/667 nm fluorescence, primary screen (AID 1139). The conditions noted are these: fluorescence 635/667, higher = more signal.
Assay [8] has as its system wheat germ agglutinin (Triticum aestivum), Alexa647-labelled. The assay can be described thus: Alexa647-WGA lectin binding to printed small molecules – biochemical, small-molecule microarray, 635/667 nm fluorescence, artefact control for SMM control-protein annotation, profiling panel (AID 1140).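 Note: score merges 667 nm feature emission with signal to noise over triplicate slides.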 The conditions noted are these: WGA-A647 binding, 635 nm fluorescence, higher = more signal.

The target in assay [9] is Luciferin 4-monooxygenase (Photinus pyralis) (UniProt P08659). In words: inhibition of purified Photinus pyralis luciferase – biochemical, luminescence, purified enzyme, 2006 set, primary screen (AID 1141).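 Note: cell-free assay with purified firefly luciferase at 100 ng per well in PBS; test concentration not given here.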 The conditions noted are these: purified firefly luciferase, SteadyGlo luminescence, 30 min; higher = more signal, called active from +8 up or from −8 down.
Sequence of Luciferin 4-monooxygenase (Photinus pyralis) (P08659 whole entry, looked up): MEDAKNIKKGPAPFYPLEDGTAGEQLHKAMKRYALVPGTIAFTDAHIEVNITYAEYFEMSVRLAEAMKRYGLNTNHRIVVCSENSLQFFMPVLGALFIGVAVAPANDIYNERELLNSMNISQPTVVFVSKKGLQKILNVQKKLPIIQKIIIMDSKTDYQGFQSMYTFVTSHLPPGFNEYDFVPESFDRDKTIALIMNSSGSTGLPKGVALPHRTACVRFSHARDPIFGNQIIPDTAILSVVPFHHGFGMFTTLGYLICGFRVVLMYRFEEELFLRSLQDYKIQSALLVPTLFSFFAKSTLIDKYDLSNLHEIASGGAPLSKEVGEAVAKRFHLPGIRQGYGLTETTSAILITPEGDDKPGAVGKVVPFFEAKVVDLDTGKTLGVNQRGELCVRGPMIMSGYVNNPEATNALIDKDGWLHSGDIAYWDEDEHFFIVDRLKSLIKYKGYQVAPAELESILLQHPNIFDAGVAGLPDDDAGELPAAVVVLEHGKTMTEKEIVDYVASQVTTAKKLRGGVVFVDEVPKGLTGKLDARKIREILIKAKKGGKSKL
In assay [10] the test system is Wnt5a (protein binding on small-molecule microarray). In words: small molecules binding Wnt5a protein – biophysical, small-molecule microarray, 635/667 nm fluorescence, primary screen (AID 1142).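 Note: fluorescence read at 667 nm with signal to noise per printed feature.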 The conditions noted are these: 635 nm fluorescence, higher = more signal.
Assay [11] in a line: ATP-based viability of Huh7 replicon cells – cell-based, CellTiter-Glo luminescence, basal, 48 h, cytotoxicity control for HCV replication inhibitor project, primary screen (AID 1143).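 Note: Huh7 hepatoma cells carrying a hepatitis C replication reporter with no stimulus; test concentration not given here.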 The conditions noted are these: higher = more signal, called active from +8 up or from −8 down. (In general: Replicon systems follow genome replication, usually without infectious particles.)
Assay [12] can be described thus: Pseudomonas biofilm growth suppression – PAO1 strain, BacTiter-Glo luminescence, LB-PBS, primary screen (AID 1144). The conditions noted are these: P. aeruginosa PAO1 biofilm, 12 h, higher = more signal.
Assay [13] is described as follows: basal CRE-LacZ reporter activity in PC12 – cell-based, unstimulated, primary screen (AID 1145). The conditions noted are these: no forskolin, luminescence, 4.5 h, higher = more signal, called active from +8 up or from −8 down.
Assay [14] is described as follows: forskolin-driven CRE-LacZ activity in PC12 – cell-based, CRE-LacZ reporter, forskolin-stimulated, primary screen (AID 1146).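 Note: PC12 cells with 6xCRE LacZ reporter stimulated by forskolin 10 µM; beta-galactosidase reporter signal reflecting CREB driven transcription.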 The conditions noted are these: luminescence, 4.5 h, higher = more signal, called active from +8 up or from −8 down.
Assay [15] concerns the target Streptavidin (Streptomyces avidinii) (UniProt P22629). In words: compounds binding control protein streptavidin – biophysical, small-molecule microarray, 635/667 nm fluorescence, artefact control for SMM compound annotation, primary screen (AID 1147).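 Note: signal reflects streptavidin binding to arrayed compounds as a control protein.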 The conditions noted are these: higher = more signal.
The nature of assay [16]: probe aInhba binding on compound microarray – biochemical, small-molecule microarray, 635/667 nm fluorescence, primary screen (AID 1148).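 Note: score merges 667nm spot fluorescence with signal-to-noise for antibody binding to printed compounds.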 The conditions noted are these: higher = more signal.
Assay [17] deals with Torsin-1A (Homo sapiens) (UniProt O14656). The assay can be described thus: TOR1A wild-type binding on microarray – cell lysate, small-molecule microarray, lysate, 635/667 nm, primary screen (AID 1149). The conditions noted are these: COS7 hTOR1A-WT lysate, 635 nm fluorescence, higher = more signal.
Sequence of Torsin-1A (Homo sapiens) (O14656 whole entry, looked up): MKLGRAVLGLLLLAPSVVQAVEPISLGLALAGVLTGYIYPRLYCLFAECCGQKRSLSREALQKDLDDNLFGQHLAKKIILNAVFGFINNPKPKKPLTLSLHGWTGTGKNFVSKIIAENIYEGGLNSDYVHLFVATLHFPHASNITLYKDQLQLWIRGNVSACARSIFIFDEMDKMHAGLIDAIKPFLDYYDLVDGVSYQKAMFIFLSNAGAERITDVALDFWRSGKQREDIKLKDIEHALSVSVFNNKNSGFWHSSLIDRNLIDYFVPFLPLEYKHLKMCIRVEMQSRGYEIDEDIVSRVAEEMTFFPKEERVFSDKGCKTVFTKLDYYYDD
Assay [18] has the same target. In words: torsin A mutant lysate binding on microarrays – cell lysate, small-molecule microarray, COS7 lysate, 635/667 nm fluorescence, primary screen (AID 1150).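 Note: score pools 667 nm emission and signal to noise measuring lysate protein binding.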 The conditions noted are these: COS7 hTOR1A mutant lysate, 635 nm fluorescence, higher = more signal.
For assay [19], the system named is Sonic hedgehog protein (Shh). The assay can be described thus: Sonic hedgehog microarray binding compounds – biochemical, small-molecule microarray, 635/667 nm fluorescence, primary screen (AID 1151).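 Note: Shh protein binding to compounds spotted on small-molecule microarray slides; score combines spot fluorescence intensity with signal-to-noise across triplicate slides.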 The conditions noted are these: 635 nm fluorescence, higher = more signal.

Activity calls are given as the source filed them. Unless noted, the rule behind the calls is not given here.

Sequence of Fibroblast growth factor 2 (Homo sapiens) (P09038 whole entry, looked up): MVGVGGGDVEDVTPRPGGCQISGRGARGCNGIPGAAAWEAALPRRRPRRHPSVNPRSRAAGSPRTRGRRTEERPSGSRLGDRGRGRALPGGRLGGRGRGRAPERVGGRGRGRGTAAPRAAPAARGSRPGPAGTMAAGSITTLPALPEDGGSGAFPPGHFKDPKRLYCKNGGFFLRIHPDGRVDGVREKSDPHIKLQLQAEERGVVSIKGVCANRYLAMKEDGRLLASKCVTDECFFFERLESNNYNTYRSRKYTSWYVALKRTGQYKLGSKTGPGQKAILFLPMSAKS
Sequence of Streptavidin (Streptomyces avidinii) (P22629 whole entry, looked up): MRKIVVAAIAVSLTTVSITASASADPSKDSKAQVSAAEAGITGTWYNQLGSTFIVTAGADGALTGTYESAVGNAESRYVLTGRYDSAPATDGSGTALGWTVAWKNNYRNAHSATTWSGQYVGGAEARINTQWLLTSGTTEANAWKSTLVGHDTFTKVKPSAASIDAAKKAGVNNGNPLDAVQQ
Sequence of Follistatin (Homo sapiens) (P19883 whole entry, looked up): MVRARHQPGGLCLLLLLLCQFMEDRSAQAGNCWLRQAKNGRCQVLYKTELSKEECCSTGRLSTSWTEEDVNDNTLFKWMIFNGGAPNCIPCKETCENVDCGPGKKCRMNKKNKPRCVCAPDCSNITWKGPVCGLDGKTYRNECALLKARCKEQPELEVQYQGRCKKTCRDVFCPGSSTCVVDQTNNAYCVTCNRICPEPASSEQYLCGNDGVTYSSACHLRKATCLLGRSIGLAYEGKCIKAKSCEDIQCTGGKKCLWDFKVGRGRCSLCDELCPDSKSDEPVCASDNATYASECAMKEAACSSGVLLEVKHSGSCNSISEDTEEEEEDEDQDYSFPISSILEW

With `COc1cc2c(cc1O)C(C)N(Cc1cc3c(cc1Br)OCO3)CC2` (stereo not given), the composite z-score in assay [1] was -0.408; in assay [2], -1.4; in [3], -0.618; in assay [4], -1.01; in assay [5], -0.381; in [6], -0.437. For the same compound, the composite z-score with Lefty1 is -0.46; in [8], -0.55; in assay [10] it was -0.131; in assay [15], -0.679; in assay [16] it was -0.157; in the assay with Torsin-1A (Homo sapiens) [17], -1.12. Moreover, the composite z-score in the assay with Torsin-1A (Homo sapiens) [18] was -0.829; in assay [19], -0.836. The z-score in assay [7] is -0.472; in [9], -0.499 (inactive); in assay [11], -3.33 (inactive); in assay [12], 0.3 (inactive); in assay [13] it was 1.27 (inactive); in assay [14], 0.861 (inactive).
In the case of `COc1ccc(C#Cc2ccc3c(c2)[C@]2(C(=O)N3)[C@H](C(=O)N3CCc4cc(OC)c(OC)cc4C3)[C@H]3C(=O)O[C@H](c4ccccc4)[C@H](c4ccccc4)N3[C@@H]2c2ccc(O)cc2)cc1`, the composite z-score was 1.5 in assay [1]; 1.2 in assay [2]; 0.735 in assay [3]; 0.924 in assay [4]; 0.896 in assay [5]; 0.465 in assay [6]. For the same compound, the composite z-score was 0.374 in the assay on Lefty1; 0.0376 in [8]; 0.219 in assay [10]; 1.04 in assay [15]; -0.121 in assay [16]; 1.03 in the assay with Torsin-1A (Homo sapiens) [17]. The composite z-score turned out to be 0.199 in the assay with Torsin-1A (Homo sapiens) [18] and 0.466 in assay [19]. For the same compound, the z-score was -1.47 in assay [7]; -0.716 (inactive) in [9]; -0.59 (inactive) in assay [11]; -1.01 (inactive) in [12]; -0.141 (inactive) in assay [13]; -1.02 (inactive) in assay [14].
As to `CC(C)CCC[C@@H](C)[C@H]1CC[C@@]2(C)C3=C(CC[C@]12C)[C@@]1(C)CC[C@H](OC(=O)c2ccc(Br)cc2)C(C)(C)C1CC3` (stereo not given in full), the composite z-score in assay [1] was -0.242; in assay [2] it was 0.595; in assay [3] it was -0.172; in assay [4] it was 0.487; in [5] it was 0.485; in assay [6], 0.508. For the same compound, the composite z-score in the assay with Lefty1 stood at 0.573; in [8], 0.538; in assay [10], 0.119; in assay [15] it was 0.0916; in assay [16], 0.054; with Torsin-1A (Homo sapiens) [17] it was 0.276. The composite z-score in the assay with Torsin-1A (Homo sapiens) [18] was 0.409; in assay [19] it was 0.384. The z-score in [7] is 0.367; in assay [9] it was -1.28 (inactive); in assay [11] it was -1.17 (inactive); in assay [12], -0.784 (inactive); in [13], 0.21 (inactive); in assay [14], 0.168 (inactive).
`CCCCC(CC)C(O)C1C=CC2C(=O)N(c3ccccc3)C(=O)C2N1Nc1ccc([N+](=O)[O-])cc1` (stereo not given): the composite z-score turned out to be 1.48 in [1]; 1.23 in assay [2]; 0.623 in [3]; 1.04 in assay [4]; 1.21 in [5]; 0.456 in assay [6]. For the same compound, the composite z-score in the assay on Lefty1 is 0.39; in assay [8], 1.02; in [10], 0.382; in assay [15], 1.41; in assay [16], 0.32; with Torsin-1A (Homo sapiens) [17] it was 0.202. The results for the composite z-score (with Torsin-1A (Homo sapiens) [18]; in [19]) were 0.923 and -0.277, respectively. Also, the z-score in [7] is -1.19; in [9], 0.262 (inactive); in [11] it was -0.728 (inactive); in assay [12], 0.00163 (inactive); in [13], 0.285 (inactive); in assay [14] it was -0.0973 (inactive).
Consider `NCCCCCCNC(=O)[C@@H]1C[C@@H]2C(=O)N3CCC[C@H]3C(=O)N2[C@@H]1c1ccc(O)cc1`, for which the composite z-score came out at 0.508 in assay [1]; 1.18 in assay [2]; 0.439 in [3]; 0.578 in assay [4]; 1.41 in [5]; 1.29 in [6]. Also, the composite z-score with Lefty1 is 1.25; in assay [8] it was 0.636; in assay [10] it was 0.236; in assay [15] it was 1.01; in [16], -0.323; with Torsin-1A (Homo sapiens) [17], 0.592. For the same compound, the composite z-score in the assay with Torsin-1A (Homo sapiens) [18] came out at 0.513; in assay [19], 2. Besides, the z-score in assay [7] is 0.37; in assay [9] it was -0.284 (inactive); in assay [11], -0.118 (inactive); in assay [12] it was -0.515 (inactive); in assay [13] it was 0.826 (inactive); in assay [14], -0.615 (inactive).
